# Source: PubChem BioAssay
# An excerpt weighted towards active compounds, which were near 1.1% of everything screened.
# uPA surface inh = inhibitors of cell surface uPA generation; cell surface uPA generation assay, qHTS; Potency, µM (top dose mostly 38.3 µM), for inactives: top-dose activity change, negative = inhibition, actives largely listed as inhibitors; actives 0.31% (n = 330,000); active = well fitted inhibition curve with a large enough effect; inconclusive = small, poorly fitted or top-dose-only effect; inactive = no such curve, though single readings can be large or run the other way; tested in mouse RAW 264.7 cells; also: potency is read from the fitted curve at half-maximal effect; % is scaled to controls: 0 for no effect and ±100 for the full control effect; nearly all actives have a fitted effect of over 55% in size
# MBNL1-CUG inh = MBNL1-poly(CUG) RNA binding inhibition. TR-FRET MBNL1-His/biotin-(CUG)12 binding, 665/545 ratio. actives 0.036% (n = 280,000). Q9NR56. Potency, µM (titrated, usually from 57.5 µM), without a hit: at the highest dose activity change, negative = inhibition, actives largely listed as inhibitors; active = well fitted inhibition curve with a large enough effect in the signal ratio, with a control signal flat, not every such curve was filed as active; inconclusive = small, poorly fitted or top-dose-only effect, or effect the other way, or a change in a side signal; inactive = no such curve, though single readings can be large or run the other way; the % refers to the signal ratio; also: potency is read from the fitted curve at half-maximal effect; % is scaled to controls: 0 for no effect and ±100 for the full control effect
# Target sequence (Q9NR56 whole entry, looked up): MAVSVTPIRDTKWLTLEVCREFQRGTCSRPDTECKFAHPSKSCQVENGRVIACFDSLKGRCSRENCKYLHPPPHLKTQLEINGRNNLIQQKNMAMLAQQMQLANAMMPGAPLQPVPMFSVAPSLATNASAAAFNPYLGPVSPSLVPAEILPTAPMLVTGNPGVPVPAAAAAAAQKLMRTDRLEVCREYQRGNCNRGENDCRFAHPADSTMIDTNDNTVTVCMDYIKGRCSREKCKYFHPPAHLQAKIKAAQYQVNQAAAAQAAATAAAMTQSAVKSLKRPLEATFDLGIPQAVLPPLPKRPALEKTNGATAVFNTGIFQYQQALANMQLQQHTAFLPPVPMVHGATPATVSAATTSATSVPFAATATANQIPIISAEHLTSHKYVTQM
#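 TR-FRET between His-tagged MBNL1 and biotin-(CUG)12 RNA, detected with Tb anti-His antibody (0.055 ng/ul) and streptavidin-XL665 (5 nM), 60 min at room temperature. Compounds titrated 92 nM to 58 uM; 665/545 nm ratio normalized to buffer and complex controls.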
# Mito fusion act = blocks mitochondrial division or promotes mitochondrial fusion; S. cerevisiae fusion-defective mutant growth rescue, CellTiterGlo 48 h; Potency, µM (top dose mostly 46.1 µM), for the others: at the highest dose growth rescue (activation), usual class: activators; actives 0.23% (n = 320,000); AID 485298; active = well fitted activation curve with a large enough effect; inconclusive = small, poorly fitted or top-dose-only effect; inactive = no such curve, though single readings can be large or run the other way; also: potency is read from the fitted curve at half-maximal effect; % of control where 0% means no effect; nearly all actives have a fitted effect of over 45% in size
#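 Temperature-sensitive fusion-defective S. cerevisiae (e.g. fzo1-1, mgm1-5) were grown with compound in YPEG medium (3% ethanol, 3% glycerol) for 48 hours at 37C. Growth rescue was measured as viability by CellTiterGlo luminescence after 10 minutes at ambient.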
# Six1-Eya2 blk = blocks human Six1 binding to Eya2; Q15475+O00167; AlphaScreen GST-Six1/His-Eya2 binding, biochemical; hits give low values; activity change, % (concentration not given with the values); actives 0.56% (n = 360,000); AID 651725; also: % is scaled to controls: 0 for no effect and ±100 for the full control effect
#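 Compounds are tested against tagged Six1 and Eya2 proteins bridged by glutathione donor and nickel acceptor beads; after a one-hour incubation at 37 °C without light, AlphaScreen emission is recorded.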
# CtBP-E1A inh = CtBP/E1A binding inhibition; AlphaScreen GST-E1A/His-CtBP binding, 1536-well; hits give low values; activity change, % (concentration not given with the values); actives 0.49% (n = 340,000); AID 651724; also: % is scaled to controls: 0 for no effect and ±100 for the full control effect
#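 Homogeneous bead-based format: GST-tagged E1A captured on glutathione donor beads, His-tagged CtBP on nickel acceptor beads; compounds precede bead addition by 2 h at 37 °C.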
# An asterisk follows results filed as active; ? = inconclusive; . = no result given; [ ] = dose if it differs, or a comment. Rule as the data show it, unless noted: active = activity change below about -65%; inconclusive = mostly about -30% to -63%; inactive = weaker than that.
SMILES,uPA surface inh,MBNL1-CUG inh,Mito fusion act,Six1-Eya2 blk,CtBP-E1A inh
Cc1cc2nc(-c3ccccc3)c(CC(C)(C)C)n2c(C)c1Br,.,.,.,-2,3
N#C/C(=C\c1ccccc1[N+](=O)[O-])c1nc(C2CC2)cs1,-7%,?,20µM*,?,?
O=c1cc(-c2ccc(O)cc2)oc2c(-c3c(O)cc(O)c4c(=O)cc(-c5ccc(O)cc5)oc34)c(O)cc(O)c12,7%,.,.,-9,-4
O=C(CSc1nnc(NC(=O)c2ccccc2)s1)NCC1CCCO1 (stereo not given),?,0%,0%,-1,5
O=C1NC(=O)/C(=C\c2ccc(Cl)nc2)S1,?,1%,-7%,-6,.
Oc1c(N=Nc2ccccn2)ccc2ccccc12,-12%,?,-7%,-97*,-95*
CC(C)C[C@@H](CN1CCC[C@H]1CN1C(=O)C(=O)NC[C@@H]1Cc1ccccc1)N1C[C@H](Cc2ccccc2)N(CC2CCCCCC2)C(=O)C1=O,.,.,.,-5,4
O=C(Nc1nc(-c2ccccn2)cs1)C1CC(=O)N(c2ccc3c(c2)OCCO3)C1 (stereo not given),-2%,.,-5%,-86*,0
COc1ccc([C@]23Cc4cc(OC)c(OC)cc4C(O2)c2c(cc(C)n(Cc4ccccc4)c2=O)O3)cc1,.,14%[11.5 µM],1%[9.22 µM],.,.
Cn1nnnc1Sc1ncnc2scc(-c3ccc(-c4ccccc4)cc3)c12,2µM*,.,.,.,.
CCCCn1c(N)c(N(CC)C(=O)COc2ccc(C#N)cc2)c(=O)[nH]c1=O,3%,.,.,8,4
COc1ccc(NC(=O)CCC(=O)c2cccs2)c(OC)c1,0%,4%,10%,-4,0
Cc1cc2c(s1)c1c(C)nn(Cc3ccccc3F)c(=O)c1n2C,.,.,-5%,.,.
COC(=O)[C@@]12C[C@@H](CC(=O)NCCC(C)C)C(=O)N(Cc3ccccc3)C1=CCC(C)(C)C2,.,.,.,-5,5
Cc1cc(C)n(CCC(=O)N/N=C/c2c(O)ccc3ccccc23)n1,?,12%,3%,-89*,.
NC(=O)c1cc2ccccc2o/c1=N/NC(=O)c1cccs1,1%,?,-4%,?,-26
O=C(NNc1ccccn1)C(=O)NNS(=O)(=O)c1ccc(F)cc1,3%,13%,-11%,-90*,-92*
Cc1ccccc1/C=N/Nc1nc2ccccc2[nH]1,-1%,2%,-10%,12,-8
COc1cc2c(cc1OC)-c1cc(NC3CCCCCC3)nc(=O)n1CC2,-19%,-3%,-8%,-71*,?
CNC(=O)C[C@@H]1C(=O)N(C2CCCCC2)CC1(C)C,.,.,.,13,-3
CC(=O)Oc1ccc2c(=O)c(/C=N/c3cc(=O)[nH]c(=S)[nH]3)coc2c1,-1%,.,5%,-75*,-4
CN(Cc1ccccc1)c1nc(N)c([N+](=O)[O-])c(NCc2ccccc2)n1,-5%,?,11µM*,-25,-4
Cn1ncc2c(O/N=C(\N)c3ccc(C(F)(F)F)cc3)ncnc21,2.8µM*,-3%,-2%,-2,.
CCOC(=O)N1CCN(C(=O)C[C@@H]2C[C@@]3(C(=O)OCC)CCC=C3N(Cc3cccc4ccccc34)C2=O)CC1,.,.,.,-6,-7
O=C(Cn1nnc(-c2ccc(N3CCOCC3)cc2)n1)N1CCOCC1,4.5µM*,-5%,4%,2,.
SMILES,uPA surface inh,MBNL1-CUG inh,Mito fusion act,Six1-Eya2 blk,CtBP-E1A inh
COc1ccc(OC)c(NC(=O)c2cc(-c3cc(Cl)ccc3O)n[nH]2)c1,3%,0%,4%,7,-8
COc1cc(/C=C/C(=O)Nc2ccc3nc4n(c(=O)c3c2)CCCC4)cc(OC)c1OC,-8%,?,1%,-85*,?
Cc1cc(C(=O)COC(=O)c2cccnc2Cl)c(C)n1CC1CCCO1 (stereo not given),1.6µM*,-6%,-3%,-13,-3
Cc1c(C)c2c(OCC(=O)N3CCC(O)CC3)cc3c(c2oc1=O)CCC(C)(C)O3,-9%,?,-6%,-19,-19
COC(=O)c1cc(=O)n(Cc2ccco2)c(=Nc2ccc(F)cc2)s1,?,7%,3%,0,-6
COC(=O)Cn1ccnc1[N+](=O)[O-],.,.,.,6,-23
Cc1cccc(C)c1NC(=O)C1(C)CSCC(=O)N1CCc1ccccc1 (stereo not given),.,.,.,-3,-4
Cc1ccc2cc(CNC[C@H]3O[C@@H](n4cc(C)c(=O)[nH]c4=O)C[C@@H]3O)c(N3CCOCC3)nc2c1,.,.,.,-1,4
Brc1ccc(-c2ccc(/C=N/Nc3nc4ccccc4[nH]3)o2)cc1,10µM*,13%,-29%,6,.
CCOc1ccc(NC(=O)COC(=O)c2ccc3c(c2)OCCO3)cc1,-16%,.,-1%,11,1
CN(C)c1ccc(C=c2c3cc([N+](=O)[O-])ccc3n3c2cc(-c2ccccc2)[n+]3C)cc1,-6%,.,.,-80*,6
CCCc1cc(=O)oc2c(C)c3occ(C)c3cc12,-2%,12%,10µM*,20,0
CCCS(=O)(=O)NC(=O)C1(C)CCCN(C(=O)c2cncc(Br)c2)C1 (stereo not given),.,.,.,-2,3
Oc1c(CN2CCOCC2)cc(COCc2ccccc2)c2cccnc12,-5%,25%,-8%,-92*,-88*
Cc1c(OCc2ccc(C(=O)O)cc2)ccc2c(-c3ccccc3)cc(=O)oc12,?,-4%,-18%,-74*,1
O=C(NC(Cc1c[nH]c2ccccc12)C(=O)O)OCC1c2ccccc2-c2ccccc21 (stereo not given),.,.,.,-9,1
C#Cc1ccc2c(c1)COc1c3ccccc3nn1-2,13µM*,.,.,-2,-4
Cc1ccc(Nc2nc(N)c3ccccc3n2)cc1Cl,7.9µM*,-14%,-5%,12,.
Nc1ccn(C(C=O)CC(C=O)CO)c(=O)n1 (stereo not given),.,.,.,11,-8
COc1cc(OC)c2c(-c3ccccc3)cc(=O)oc2c1C(CCN1CCN(c2ccccc2)CC1)c1ccc(N(C)C)cc1 (stereo not given),-16%,2%,-52%,?,?
O=C(N/N=C/c1c(O)ccc2ccccc12)C(=O)N1CCCC1,.,.,.,-87*,?
O=C(NCCCCCCNC(=O)c1cncc(O)c1)c1cncc(O)c1,1%,6%,7.9µM*,-7,-4
C/C(=N\Nc1nc(C)cc(-c2ccccc2)n1)c1ccccc1,-5%,3%,-13%,15,6
O=[N+]([O-])c1ccc(Nc2nc(N/N=C/c3cccc(F)c3)nc(N3CCCC3)n2)cc1,-2%,11%,16µM*,-14,-23
O=S1(=O)CC(N2CCN(c3ccccn3)CC2)CN1Cc1ccccc1 (stereo not given),.,.,.,13,-21
CCOC1=C2[C@H](c3ccc(Cl)cc3)N(S(=O)(=O)c3ccc(C)cc3)C[C@H]2n2c(=O)n(-c3ccccc3)c(=O)n2C1,.,.,.,-1,11
